In PubChem BioAssay (Tox21):
Where “and” joins values, the source holds several entries; their conditions need not be identical. Equal values may be shown once. Results filed as inconclusive are left out. Where a call stands in place of a potency, no number is given. Where a structure was tested more than once in an assay, its records may differ in their call. Calls of active or inactive are those of the source. Unless noted, calls follow the shape of the dose curve; as a rule, active = well fitted curve in the direction sought with a large enough effect in the repeat runs; inconclusive = weak or mixed curves; inactive = no such curve, though single readings can be large; an effect the other way counts as inactive or inconclusive.

Tests used:
[1] = qHTS assay for small molecules that induce genotoxicity in human embryonic kidney cells expressing luciferase-tagged ATAD5 (AID 651632); also: nearly all actives have a fitted effect of over 15% in size
How it was run: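 Luminescent reporter readout, HEK293T ATAD5-luc line: 16 hr drug exposure (37C, 5% CO2) followed by Amplite, 30 min RT.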

[2] = qHTS assay for small molecule agonists of the p53 signaling pathway - cell viability (AID 651633; calls by dose curve; also: nearly all actives have a fitted effect of over 30% in size; also: potency is read from the fitted curve at half-maximal effect)
How it was run: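 Viability counter-read: CellTiter-Glo luminescence (30 min, room temperature) in the same p53RE-bla plates. These plates had been exposed to compounds for 16 h at 37 C.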

[3] = qHTS assay for small molecules that induce genotoxicity in human embryonic kidney cells expressing luciferase-tagged ATAD5 - cell viability (AID 651634; calls by dose curve; also: nearly all actives have a fitted effect of over 25% in size)
How it was run: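 Viability read: CellTiter-Fluor fluorescence, 30 min at 37C. Cells: HEK293T, luciferase-tagged ATAD5. Exposure: 15.5 hr, 37C, 5% CO2, compound or DMSO vehicle.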

[4] = qHTS assay for small molecule disruptors of the mitochondrial membrane potential - cell viability (AID 720634; calls by dose curve; also: nearly all actives have a fitted effect of over 20% in size; also: potency is read from the fitted curve at half-maximal effect)
How it was run: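 HepG2, 1 hr compound, 37 C. ATP luminescence via CellTiter-Glo, 30 min RT, same well as m-MPI.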

[5] = qHTS assay to test for compound auto fluorescence at 590 nm (red) in HepG2 cells (AID 720674)
How it was run: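 1 hr compound incubation on HepG2 cells, 37 C, 5% CO2; plate read ex 540 nm / em 590 nm; intensities reported as Rose Bengal sodium equivalents.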

[6] = qHTS assay to test for compound auto fluorescence at 535 nm (green) in HepG2 cells (AID 720675)
[7] = qHTS assay to test for compound auto fluorescence at 460 nm (blue) in HEK293 cells (AID 720678)
How it was run: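 HEK293 cells (2,000 per well, medium with 10% dialyzed FBS) attached for 4-5 hr at 37C, then received compound and stood overnight at 37C, 5% CO2. Blue fluorescence was read at Ex/Em 405/460 nm and expressed relative to triamterene.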

[8] = qHTS assay to test for compound auto fluorescence at 590 nm (red) in HEK293 cells (AID 720679)
How it was run: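 HEK293 cells (2,000/well, medium with 10% dialyzed FBS) attached for 4-5 hr at 37C, received 23 nL compound and were incubated overnight at 37C, 5% CO2. Red fluorescence was then read at 540/590nm Ex/Em, referenced to Rose Bengal sodium.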

[9] = qHTS assay to test for compound auto fluorescence at 535 nm (green) in HEK293 cells (AID 720680)
[10] = qHTS assay to test for compound auto fluorescence at 460 nm (blue) in HEK293 cell free culture (AID 720681)
How it was run: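 Blue fluorescence (Ex 405/Em 460 nm, triamterene-equivalent) was read immediately after pin transfer of compound or DMSO into medium (DMEM, 10% FBS) without cells.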

[11] = qHTS assay to test for compound auto fluorescence at 535 nm (green) in HEK293 cell free culture (AID 720682)
How it was run: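 Green-channel intensity (Ex/Em 485/535 nm) was recorded from compound-treated wells containing only DMEM with 10% FBS. Fluorescein provided the equivalency standard.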

[12] = qHTS assay to test for compound auto fluorescence at 590 nm (red) in HEK293 cell free culture (AID 720683)
How it was run: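 Red-channel autofluorescence of compounds in culture medium (DMEM, 10% FBS), no cells, measured at 540/590 nm. Rose Bengal sodium is the reference fluorophore for equivalence.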

[13] = qHTS assay to test for compound auto fluorescence at 590 nm (red) in HepG2 cell free culture (AID 720684)
How it was run: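 Steps: dispense MEM/10% FBS medium, no cells; pin compound or DMSO vehicle; read red channel, Ex/Em 540/590 nm. Output given as Rose Bengal sodium equivalents.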

[14] = qHTS assay to test for compound auto fluorescence at 460 nm (blue) in HepG2 cell free culture (AID 720685)
How it was run: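 Compound (23 nL) or DMSO pinned into cell-free MEM with 10% FBS; blue fluorescence read at 405/460 nm excitation/emission, expressed as auto-fluorescence equivalency to triamterene.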

[15] = qHTS assay to test for compound auto fluorescence at 535 nm (green) in HepG2 cell free culture (AID 720686)
[16] = qHTS assay to test for compound auto fluorescence at 460 nm (blue) in HepG2 cells (AID 720687)
How it was run: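 Blue-channel autofluorescence (Ex/Em 405/460 nm, triamterene-equivalent) was measured after 1 hr compound exposure at 37 C, 5% CO2. Cells were HepG2, plated overnight at 37 C in MEM plus 10% FBS.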

[17] = qHTS assay for small molecule disruptors of the mitochondrial membrane potential (AID 720635); also: potency is read from the fitted curve at half-maximal effect
How it was run: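 Mitochondrial membrane potential tracked with Mito-MPS dye, red aggregates (ex 540/em 590 nm) against green monomers (ex 490/em 535 nm). Compound treatment 1 hr at 37C, dye 30 min in HepG2.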

[18] = target: Glucocorticoid receptor (Homo sapiens) (UniProt P04150); test: qHTS assay to identify small molecule agonists of the glucocorticoid receptor (GR) signaling pathway (AID 720691; active = well fitted activation curve with a large enough effect in the signal ratio in the repeat runs, not every such curve was filed as active; the % refers to the signal ratio)
How it was run: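 qHTS in GR-bla HeLa cells: 4 h settling at 37 C/5% CO2, 18 h compound incubation at 37 C, 2 h LiveBLAzer B/G FRET substrate at room temperature, fluorescence intensity measured.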

[19] = target: Glucocorticoid receptor (Homo sapiens) (UniProt P04150); test: qHTS assay to identify small molecule antagonists of the glucocorticoid receptor (GR) signaling pathway (AID 720692; active = well fitted inhibition curve with a large enough effect in the signal ratio in the repeat runs, not every such curve was filed as active; the % refers to the signal ratio)
How it was run: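 Inhibition of glucocorticoid signalling is measured in HeLa cells with a GRE-controlled beta-lactamase reporter; cells are co-treated with compound and 5 nM dexamethasone (final) for 18 h before FRET substrate readout.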

Sequence of Glucocorticoid receptor (Homo sapiens) (P04150 whole entry, looked up): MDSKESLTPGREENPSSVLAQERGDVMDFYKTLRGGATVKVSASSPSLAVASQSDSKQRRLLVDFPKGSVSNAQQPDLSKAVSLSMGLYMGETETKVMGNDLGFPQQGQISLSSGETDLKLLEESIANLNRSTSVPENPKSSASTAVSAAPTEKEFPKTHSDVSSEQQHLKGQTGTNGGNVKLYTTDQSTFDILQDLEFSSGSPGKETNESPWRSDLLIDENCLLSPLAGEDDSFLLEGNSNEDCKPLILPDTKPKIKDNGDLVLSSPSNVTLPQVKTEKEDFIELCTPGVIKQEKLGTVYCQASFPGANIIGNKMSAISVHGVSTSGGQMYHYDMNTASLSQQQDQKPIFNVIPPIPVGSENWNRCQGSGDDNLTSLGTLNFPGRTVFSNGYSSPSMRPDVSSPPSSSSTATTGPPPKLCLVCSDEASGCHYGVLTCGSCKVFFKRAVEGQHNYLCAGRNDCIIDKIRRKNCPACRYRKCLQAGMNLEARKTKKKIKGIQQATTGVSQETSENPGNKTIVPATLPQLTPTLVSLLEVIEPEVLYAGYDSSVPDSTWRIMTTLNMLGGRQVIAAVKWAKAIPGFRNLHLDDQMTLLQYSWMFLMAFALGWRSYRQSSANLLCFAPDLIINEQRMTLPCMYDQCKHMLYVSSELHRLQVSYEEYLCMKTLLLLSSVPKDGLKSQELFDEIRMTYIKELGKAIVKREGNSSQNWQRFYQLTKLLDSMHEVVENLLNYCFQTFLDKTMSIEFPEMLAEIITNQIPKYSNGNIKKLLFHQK

SMILES | Potency [1] | Potency [2] | Potency [3] | Potency [4] | outcome [5] | outcome [6] | Potency [7] | outcome [8] | outcome [9] | Potency [10] | outcome [11] | outcome [12] | outcome [13] | Potency [14] | outcome [15] | Potency [16] | Potency [17] | outcome [18] | Potency [19]
C[N+](C)(C)CC(=O)[O-] | inactive | inactive | inactive | inactive | inactive | inactive | inactive | inactive | inactive | inactive | inactive | inactive | inactive | inactive | inactive | inactive |  |  | 
CCC(=O)Nc1ccc(Cl)c(Cl)c1 |  | inactive | inactive | 54.5 µM (active) |  | inactive | inactive | inactive | inactive | inactive | inactive | inactive |  | inactive | inactive | inactive | 31.3 µM (active) and 30.6 µM (active) |  | 
O=NN(c1ccccc1)c1ccccc1 | inactive | inactive | inactive | inactive |  | inactive | inactive | inactive | inactive | inactive | inactive | inactive | inactive | inactive | inactive | inactive |  | inactive | inactive
COP(=S)(OC)Oc1ccc(Sc2ccc(OP(=S)(OC)OC)cc2)cc1 | inactive | inactive | inactive | 61.1 µM (active) |  | inactive | inactive | inactive | inactive | inactive | inactive | inactive | inactive | inactive | inactive | inactive |  |  | 
O=S(=O)(O)C(F)(F)C(F)(F)C(F)(F)C(F)(F)C(F)(F)C(F)(F)C(F)(F)C(F)(F)F | inactive | inactive and 48.6 µM (active) | inactive |  |  | inactive | inactive | inactive | inactive | inactive | inactive | inactive | inactive | inactive | inactive | inactive |  |  | 
CC(C)CON=O | inactive | inactive | inactive | inactive |  | inactive | inactive | inactive | inactive | inactive | inactive | inactive |  | inactive | inactive | inactive |  | inactive | inactive
CCOP(=O)(O)OCC (tested in a mixture with another compound) | inactive | inactive and 60.6 µM (active) |  | inactive and 60.6 µM (active) | inactive | inactive | inactive | inactive | inactive | inactive | inactive | inactive |  | inactive | inactive | inactive |  |  | 
C=CC(Cl)CCl (stereo not drawn) | inactive | inactive | inactive |  |  | inactive | inactive | inactive | inactive | inactive | inactive | inactive | inactive | inactive | inactive | inactive |  | inactive | inactive
COP(=O)(NC(C)=O)SC (stereo not drawn) | inactive | inactive | inactive | inactive |  | inactive | inactive | inactive | inactive | inactive | inactive | inactive |  | inactive | inactive | inactive |  | inactive | inactive
O=C1C(Cl)=C(Cl)C(=O)c2ccccc21 | inactive | 6.88 µM (active) and 21.7 µM (active) | inactive | 13.7 µM (active) and 15.4 µM (active) | inactive | inactive |  | inactive | inactive | inactive | inactive | inactive | inactive | inactive | inactive | inactive |  |  | 
CC(O)CN(CC(C)O)CC(C)O (stereo not drawn) |  | inactive | inactive | inactive |  | inactive | inactive | inactive | inactive | inactive | inactive | inactive | inactive | inactive | inactive | inactive | inactive | inactive | inactive
O=P(OCCCl)(OCCCl)OCCCl | inactive | inactive | inactive | inactive |  | inactive | inactive | inactive | inactive | inactive | inactive | inactive | inactive | inactive | inactive | inactive |  | inactive | inactive
CCCCCCCCCC(CC)c1ccc(S(=O)(=O)O)cc1 (stereo not drawn) | inactive |  |  | inactive and 68.6 µM (active) | inactive | inactive | inactive | inactive | inactive | inactive | inactive | inactive | inactive | inactive | inactive | inactive |  | inactive | inactive
